PriA SSB inh = blocks PriA binding to SSB C-terminal tail | AlphaScreen SSBct-PriA binding, biotinylated peptide | inhibition, % at 33 µM | hit rate 0.6% among 430,000 | AID 1272365; in the data active = inhibition mostly above about 37%, no sharp cut-off; inactive = mostly below about 20%;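 note: plate controls were negative control peptide for no effect and reference peptide for full effect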
BoNT A protease = inhibitors of Botulinum neurotoxin A light chain protease; multiplex microsphere protease substrate cleavage, flow cytometry; inhibition, % at 10 µM; hit rate 0.17% among 360,000; AID 588499; note: plate controls were buffer without enzyme for full effect and enzyme alone for no effect
MazF activator = MazEF (E. coli) toxin RNase activation | FAM/BHQ RNA-DNA oligo cleavage fluorescence, 5 h | hit rate 0.32% among 350,000 | activation, % at 20 µM | P0AE70; in the data active = activation above about 50%
Target sequence (P0AE70 whole entry, looked up): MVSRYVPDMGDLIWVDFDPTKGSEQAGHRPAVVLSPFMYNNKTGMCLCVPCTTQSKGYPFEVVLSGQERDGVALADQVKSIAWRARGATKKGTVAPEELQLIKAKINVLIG
Anthrax LF inh2 = inhibitors of Bacillus anthracis lethal factor protease. P15917. inhibition, % at 10 µM. multiplex microsphere protease cleavage assay, LF. AID 588501. hit rate 0.12% among 360,000; note: plate controls were buffer without enzyme for full effect and enzyme alone for no effect
BoNT F protease = inhibitors of Botulinum neurotoxin F light chain protease; Multiplex microsphere protease cleavage assay, flow cytometry; inhibition, % at 10 µM; hit rate 0.22% among 360,000; AID 588497; in the data active = inhibition above about 35%, passing the limit was not always enough; inconclusive = no clear call, values can overlap the other calls; note: plate controls were buffer without enzyme for full effect and enzyme alone for no effect
Autofluor counter = flagged as autofluorescent in microsphere protease counterscreen; hit rate 3.1% among 360,000; compound autofluorescence counterscreen, microsphere flow cytometry; hits give high values; fluorescence intensity (concentration not given with the values); AID 624483; in the data active = fluorescence intensity above about 16000; inconclusive = no clear call, values can overlap the other calls
Numbers without * were called inactive; ? = inconclusive; · = not tested or not shown. Shown are actives, neighbours in structure and some others; about 3.3% of the full set was active somewhere. Cut-off read from the data, not from the text of the source, unless noted: active = inhibition above about 30%; inconclusive = no clear call, values can overlap the other calls; inactive = below that.

SMILES	PriA SSB inh	BoNT A protease	MazF activator	Anthrax LF inh2	BoNT F protease	Autofluor counter
O=C(Nc1nc2c(Cl)cc(Cl)cc2s1)c1ccc(Cl)s1	-12	·	·	·	·	·
Cc1cc(C)cc(NC(=O)c2cc(S(=O)(=O)NCc3ccco3)ccc2F)c1	-4	-4	-2	-3	-4	21467*
CN(C)S(=O)(=O)N(CC(=O)N(Cc1ccccc1)Cc1ccccc1)c1ccccc1	-27	0	3	1	0	22498*
CCOC(=O)C(C)Sc1ncc(OC)c(=O)[nH]1 (configuration not stated)	-9	4	0	6	30	3869
Nc1cccc(-c2csc(Nc3ccccc3F)n2)c1	-13	·	·	·	·	·
COc1cc2ccccc2cc1C(=O)N(CCN(C)C)c1nc2ccc(Br)cc2s1	49*	0	2	-4	-4	4457
Cc1cccc2sc(N(CCCN(C)C)C(=O)c3nc4ccccc4s3)nc12	51*	0	18	1	1	10603
Cc1ccc2nc(-c3ccc(NC(=O)c4oc(C)nc4C)cc3)sc2c1	-5	·	·	·	·	·
O=S(=O)(c1ccccc1F)N1CCC(c2cccs2)CC1	-10	·	·	·	·	·
CCOC(=O)c1cnc(SCC(=O)N2CCc3ccccc32)nc1N	9	-2	68*	-3	-24	8550
Cc1nc(N2CCN(c3ccccc3)CC2)nc2c1C(=O)CC(C)C2 (configuration not stated)	8	1	-4	-2	1	21996*
CC(C)C(c1nnnn1C1CCCCC1)N1CCc2ccccc2C1 (configuration not stated)	17	1	2	0	3	9433
Cc1cc(C)c2c(=O)n(CC(=O)Nc3cccc(Cl)c3C)sc2n1	-10	54*	-68	1	3	3362
Cc1cc(C)c(S(=O)(=O)N2CCN(c3cccc(C(F)(F)F)c3)CC2)cc1C	-19	·	·	·	·	·
CCOc1ccc(N2CC(C(=O)NCCc3ccc(S(N)(=O)=O)cc3)CC2=O)cc1 (configuration not stated)	-13	0	-1	10	4	3886
Cc1ccc2ccc(C3C(=O)c4ccccc4C3=O)nc2c1	-10	1	85*	0	-12	8367
CS(=O)(=O)N(CC(=O)Nc1ccc2c(c1)OCCO2)Cc1ccccc1	-4	2	6	0	0	21816*
COc1ccc(CNc2nc3c(c(=O)n(Cc4ccc(Br)cc4)c(=O)n3C)n2C)cc1	9	-2	3	-5	-6	20995*
O=C1C(Cc2ccc(O)cc2)NC(=S)N1c1ccccc1 (configuration not stated)	-16	-3	-20	-1	-2	23822*
O=C(CN1CCC(Cn2c(COc3ccccc3)nc3ccccc32)CC1)Nc1nccs1	-2	·	·	·	·	·
Cc1ccc(-c2csc(=S)n2CC(=O)OCC(=O)NC(C)C(C)C)cc1 (configuration not stated)	-11	0	0	-2	0	16450*
COC(=O)C1=C(O)CSC1=Nc1cccc(C(F)(F)F)c1	-20	-2	-11	0	-2	17678*
O=C(c1ccc2c(c1)OCO2)N(C[C@H]1CCCO1)c1nc2c(C(F)(F)F)cccc2s1	-7	·	·	·	·	·
Cc1oc(-c2cccc(Cl)c2)nc1CN1CCC(C(=O)NCC2CCCO2)CC1 (configuration not stated)	-18	1	-4	-1	0	8657
COc1ccc(NS(=O)(=O)c2cccc(C(=O)NCC(c3ccccc3OC)N3CCCC3)c2)cc1 (configuration not stated)	8	24	3	0	-33	15861
SMILES	PriA SSB inh	BoNT A protease	MazF activator	Anthrax LF inh2	BoNT F protease	Autofluor counter
O=C(COc1ccc(Cl)cc1Cl)NCCCn1ncccc1=O	-1	·	·	·	·	·
CN(C)c1nc(N)nc(CSc2nnnn2-c2ccc(F)cc2)n1	-1	0	6	1	2	23095*
CC1=C(C(=O)Nc2ccc(C)cc2C)C(c2ccc([N+](=O)[O-])cc2)n2ncnc2N1 (configuration not stated)	2	0	13	0	-6	3582
CCOc1cc(C2c3c(oc4cc(C)c(Cl)cc4c3=O)C(=O)N2Cc2ccco2)ccc1O (configuration not stated)	-5	-1	-5	-9	-3	21623*
CCOc1ccc(S(=O)(=O)Nc2ccc3c(c2)CN(C(=O)c2ccco2)CC3)cc1	0	·	·	·	·	·
N#Cc1c(N)nc(SCC(=O)NC2CCCCC2)c(C#N)c1-c1ccc(Cl)cc1	-6	2	-25	3	3	16126*
COC(=O)C(O)(CC(=O)Nc1ccc(C)c(F)c1)C(F)(F)F (configuration not stated)	-7	?	-19	2	15	16452*
Cc1cc(N2CCOCC2)cc(C)[n+]1[O-]	-4	-1	2	-4	0	16435*
Cc1cccc(-n2c(N3CCCC3)nc3cc(C(=O)N4CCN(c5ccccc5)CC4)ccc3c2=O)c1	1	·	·	·	·	·
O=C(NCc1n[nH]c(=O)c2ccccc12)c1ccccc1Br	-2	·	·	·	·	·
COc1ccc(S(=O)(=O)NC2CCCCCC2)cc1C(N)=O	1	0	-33	-2	4	5950
COc1ccc(S(=O)(=O)Nc2ccc3c(C)c(C(=O)c4ccc(Cl)cc4)oc3c2)cc1	7	·	·	·	·	·
Cc1cccc(Cc2cnc(NC(=O)CCCN3C(=O)/C(=C\c4ccco4)SC3=S)s2)c1	4	·	·	·	·	·
C=CCn1c(SCC(=O)Nc2ccccc2C)nnc1-c1ccncc1	-5	1	1	-2	-3	2806
O=C(NCC1CCN(S(=O)(=O)c2cccnc2)CC1)C(=O)Nc1ccon1	-13	·	·	·	·	·
CN(C)CCNC(=O)CCn1nc(-c2ccc(Cl)cc2)ccc1=O	2	0	6	-9	10	3762
CC(NC(=O)c1cccs1)c1ccc2c(c1)OCO2 (configuration not stated)	-16	0	1	-1	-1	20040*
COc1ccc(CCNC(=O)Cn2nnc(-c3ccc(N4CCOCC4)cc3)n2)cc1OC	-16	0	3	-5	9	10812
COc1ccccc1N1CCN(S(=O)(=O)c2cccc(F)c2)CC1	3	-1	0	-2	-2	22849*
COc1ccc(N2CCN(C(=O)Oc3ccc([N+](=O)[O-])cc3)CC2)cc1	·	0	·	-11	-12	6198
Nc1c(C(=O)NC2CCCC2)c2nc3ccccc3nc2n1N	-8	-1	-23	-4	-4	4248
FC(F)(F)C(=NC1(C(Cl)(Cl)Cl)Oc2ccccc2O1)Nc1ccccc1	5	·	·	·	·	·
Cc1ccc(S(=O)(=O)Nc2cc(Cl)c(O)c3ncccc23)cc1	45*	4	-15	0	4	5378
COc1ccccc1N1CCN(Cc2ccc(Br)s2)CC1	-1	0	-10	-3	1	20319*
COc1ccccc1-c1ccc(N2CCN(C(=O)COc3ccccc3)CC2)nn1	2	·	·	·	·	·
Cc1n[nH]c(C)c1C(=O)CC1(O)C(=O)N(Cc2ccccc2)c2ccc(Br)cc21 (configuration not stated)	-2	1	7	1	-1	22972*
O=C(Cc1c(C(=O)O)[nH]c2ccccc12)NCCN1CCN(c2ccccc2F)CC1	3	?	0	0	-4	23477*
CC(=O)Nc1ccc(NC(=O)Cc2csc(Nc3cccc(Cl)c3)n2)cc1	6	·	·	·	·	·
Cn1c(SCc2ccc(F)cc2)nnc1-c1ccccn1	-1	-3	5	-2	-2	23620*

Screens (PubChem)
